POLI inh = blocks human DNA polymerase iota activity; Pol iota fluorescent replication assay, 10 min; Potency, µM (highest dose often 115 µM), inactives show top-dose activity, negative = inhibition, usual class: inhibitors; 390,000 compounds, 1% hits
Target sequence (Q9UNA4 whole entry, looked up): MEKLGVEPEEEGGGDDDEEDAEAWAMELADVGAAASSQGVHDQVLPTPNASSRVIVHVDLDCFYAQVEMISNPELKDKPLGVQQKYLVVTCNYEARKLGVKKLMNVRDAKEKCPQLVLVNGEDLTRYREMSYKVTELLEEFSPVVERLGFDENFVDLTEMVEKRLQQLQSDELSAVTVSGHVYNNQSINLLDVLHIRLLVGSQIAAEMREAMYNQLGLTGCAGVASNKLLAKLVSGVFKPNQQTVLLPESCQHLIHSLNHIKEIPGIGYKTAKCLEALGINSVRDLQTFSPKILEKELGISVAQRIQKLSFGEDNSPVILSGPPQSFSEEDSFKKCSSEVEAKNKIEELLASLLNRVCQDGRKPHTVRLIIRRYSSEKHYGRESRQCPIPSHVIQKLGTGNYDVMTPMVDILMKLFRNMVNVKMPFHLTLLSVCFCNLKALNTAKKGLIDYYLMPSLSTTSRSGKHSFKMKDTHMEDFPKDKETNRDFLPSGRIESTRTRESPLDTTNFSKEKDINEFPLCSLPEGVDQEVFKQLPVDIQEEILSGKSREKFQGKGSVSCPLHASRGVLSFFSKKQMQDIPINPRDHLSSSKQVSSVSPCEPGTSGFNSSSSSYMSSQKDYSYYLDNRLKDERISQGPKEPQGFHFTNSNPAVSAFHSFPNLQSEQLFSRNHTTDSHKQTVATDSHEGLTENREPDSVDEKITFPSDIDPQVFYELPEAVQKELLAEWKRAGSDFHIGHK
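Pol iota at 10 nM preincubated 15 min with compounds at room temperature; reaction started with fluorescent substrate, 50 nM final. Fluorescence read kinetically at 0 and 10 min; buffer-only wells as negative control.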
FEN1 inh = inhibitors of human flap endonuclease 1; P39748; AID 588795; 390,000 compounds, 0.35% hits; Recombinant FEN1 flap cleavage, fluorescence, 15 min; Potency, µM (top dose mostly 114 µM), without a hit: top-dose activity change, negative = inhibition, usual class: inhibitors; note: % is set by controls: 0 for no effect and ±100 for the full control effect; nearly all actives have a fitted effect of over 65% in size
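Read-out was taken twice, immediately and after 15 min, following addition of 50 nM substrate to 10 nM FEN1 that had sat with test compound for 15 min at room temperature. Curves came from a four-parameter Hill model.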
POLB inh = blocks human DNA polymerase beta activity; 340,000 compounds, 1.3% hits; AID 485314; P06746; Potency, µM (doses to about 114 µM), inactives show top-dose activity change, negative = inhibition, hits mostly inhibitors; Pol beta primer extension/strand displacement, fluorescence kinetic; note: % is set by controls: 0 for no effect and ±100 for the full control effect
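Kinetic readout of DNA synthesis with strand displacement by Pol beta. Compound and 10 nM enzyme sit 15 min at room temperature; 50 nM substrate starts the reaction, read immediately and at 10 min.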
Pol kappa inh = blocks human DNA polymerase kappa activity; Q9UBT6; purified Pol kappa, fluorescent DNA synthesis assay, 10 min; Potency, µM (highest dose often 107 µM), without a hit: at the top dose activity, negative = inhibition, usual class: inhibitors; 400,000 compounds, 0.53% hits; AID 588579; note: % is set by controls: 0 for no effect and ±100 for the full control effect
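Readout: fluorescence, taken kinetically at 0 and 10 min. Conditions: 10 nM Pol kappa, 15 min RT compound preincubation, 50 nM substrate final. Controls: enzyme-free buffer wells.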
WRN helicase inh = inhibitors of human WRN helicase | WRN helicase unwinding, fluorescent forked duplex, kinetic | Potency, µM (titrated, usually from 114 µM), for inactives: at the highest dose activity change, negative = inhibition, actives largely listed as inhibitors | 360,000 compounds, 0.46% hits; note: % is set by controls: 0 for no effect and ±100 for the full control effect; nearly all actives have a fitted effect of over 55% in size
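Kinetic fluorescence helicase assay: unwinding of a quenched forked DNA duplex (100 nM final) with 2 mM ATP final raises red fluorescence (525/598 nm). Compounds sat 15 min at room temperature with 20 nM WRN beforehand.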
POLH inh = inhibitors of human DNA polymerase eta; Q9Y253; recombinant Pol eta, fluorescent DNA replication assay; Potency, µM (highest dose often 114 µM), without a hit: at the top dose activity change, negative = inhibition, hits mostly inhibitors; 390,000 compounds, 1.2% hits; AID 588591; note: % is set by controls: 0 for no effect and ±100 for the full control effect
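Fluorescent replication assay: 50 nM final substrate added after a 15 min room-temperature compound preincubation with 10 nM enzyme. Signal taken at 0 min and again at 10 min.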
* hit, by the source's call; [ ] = remark or other dose. Shown are actives, neighbours in structure and some others; about 2.4% of the full set was active somewhere. Calls come from the whole dose curve; as a rule, active = well fitted curve in the direction sought with a large enough effect; inconclusive = small, poorly fitted or top-dose-only effect, or another doubt; inactive = no such curve, though single readings can be large; an effect the other way counts as inactive or inconclusive. Potency is the fitted concentration of half-maximal effect.

For COc1cccc(Cn2c(=O)cnc3cnc(N(C)C)nc32)c1 the results were Pol kappa inh -2%[60.1 µM].
Cc1cc(-c2ccccc2)c2c(=O)[nH][nH]c2n1 was read as POLI inh 79µM*, FEN1 inh -4%, POLB inh 0%, Pol kappa inh -9%, WRN helicase inh -20%[57.1 µM] and POLH inh -18%.
O=C(O)CCc1ccc(-c2ccc(F)cc2)n1CC(=O)O was read as POLI inh inconclusive, FEN1 inh -11%, POLB inh -3%, Pol kappa inh -13%, WRN helicase inh -9%[57.1 µM] and POLH inh 11µM*.
For O=C1CC(c2ccccc2)Cc2[nH]c(=O)c(C(=O)O)cc21 (stereo unspecified) the results were POLI inh 27%, FEN1 inh 7% and Pol kappa inh 1%.
For CC(=O)C1=C(O)C(=O)N(Cc2ccco2)C1c1ccccc1 (stereo unspecified) the results were POLI inh -8%, FEN1 inh inconclusive, POLB inh 9%, Pol kappa inh -5%, WRN helicase inh -9%[57.1 µM] and POLH inh -1%.
Screening COc1ccc(C2CC(c3ccccc3)=NN2C(=O)CCCC(=O)O)cc1 (stereo unspecified) returned POLI inh -9%, FEN1 inh 21%, POLB inh 4%, Pol kappa inh 6%, WRN helicase inh 1% and POLH inh 9%.
Cc1cccc(OCCn2nnc3sc4c(c3c2=O)CCCC4)c1 was read as POLI inh inconclusive, FEN1 inh -13%, POLB inh 20µM* and Pol kappa inh -24%.
CC(CCc1ccccc1)NC(=O)Cn1ncc2c3ccccc3n(Cc3cccc(Cl)c3)c2c1=O (stereo unspecified) was read as POLI inh inconclusive, FEN1 inh 14%, POLB inh 18µM*, Pol kappa inh -24% and POLH inh inconclusive.
`Cc1ccccc1Nc1c(-c2ccc(Cl)s2)nc2c(C)cccn12` gave POLI inh -39%, FEN1 inh -6%, POLB inh 11µM*, Pol kappa inh -24% and POLH inh -15%.
`Fc1ccc(N2CCN(c3nc4ccccc4c4nc(-c5cccnc5)nn34)CC2)cc1` gave POLI inh 12%, FEN1 inh 17%, POLB inh 0%, Pol kappa inh 1% and POLH inh -4%.
`O=C(C[n+]1ccc(C(=O)N/N=C/c2ccc(O)cc2)cc1)c1ccccc1` gave POLI inh 38%, FEN1 inh -3%, POLB inh 56µM*, Pol kappa inh -13%, WRN helicase inh -23% and POLH inh inconclusive.
Screening O=C(O)c1cc(=O)c2c3nc4ccccc4oc-3cc(=O)c2[nH]1 returned POLI inh inconclusive, FEN1 inh inconclusive and Pol kappa inh 10µM*.
`CCN1CCCC1CNC(=O)c1ccc2c(c1)NC(=O)/C(=C\c1ccccc1Cl)S2` (stereo unspecified) gave WRN helicase inh 21% and POLH inh -23%.
For Cc1c(C(=O)Nc2cccc(-c3nc4ccccc4s3)c2)oc2ccccc12 the results were POLI inh -6%, FEN1 inh 11%, POLB inh 2%, Pol kappa inh -7% and POLH inh -6%.
For COc1ccc2cc3[n+](cc2c1O)CCc1cc2c(cc1-3)OCO2 the results were WRN helicase inh 50µM*.
For Cc1cccc(N(C)S(=O)(=O)c2ccc3c(c2)C(C)(C)C(=O)N3C)c1 the results were POLI inh inconclusive, FEN1 inh -10%, POLB inh 22µM*, Pol kappa inh inconclusive, WRN helicase inh -22% and POLH inh inconclusive.
For COc1ccc(-c2nnc(SCC(=O)Nc3cccc(F)c3)s2)cc1 the results were POLI inh -10%, FEN1 inh 18%, POLB inh 35µM*, Pol kappa inh -13%[60.1 µM] and POLH inh -6%.
Cc1ccc(OC(C)C(=O)Nc2nonc2-c2ccc(Br)cc2)cc1C (stereo unspecified) was read as POLI inh 23%, FEN1 inh 12%, POLB inh -21% and Pol kappa inh -2%.
`Cc1sc2cc3c(c(C(=O)c4ccccc4)[n+]2c1C)-c1cccc2cccc-3c12` gave POLI inh 39%, FEN1 inh 40µM*, POLB inh inconclusive, Pol kappa inh -9%, WRN helicase inh -14%[11.6 µM] and POLH inh inconclusive.
For COc1ccc(S(=O)(=O)N2CCN(c3nc(-c4cccs4)nc4ccccc34)CC2)cc1OC the results were POLI inh inconclusive, FEN1 inh 14% and Pol kappa inh -30%.
CC1(C)CCC[C@@](C)([C@H]2CC[C@]3(C)[C@@H]2[C@H](O)C[C@@H]2[C@@]4(C)CC[C@H](O)C(C)(C)[C@@H]4[C@@H](O)C[C@]23C)O1 was read as Pol kappa inh -6%[60.1 µM].
Cc1cc(-c2csc(NC(=O)c3ccc(=O)[nH]c3)n2)c(C)n1Cc1ccccc1 was read as POLI inh 3%, FEN1 inh -8%, POLB inh 20µM*, Pol kappa inh -7%, WRN helicase inh -1% and POLH inh -14%.
Screening O=C1C=C(Nc2ccccc2O)c2ccccc2C1=O returned POLI inh 32µM*, FEN1 inh -8%, POLB inh 10%, Pol kappa inh -9%, WRN helicase inh inconclusive and POLH inh 25µM*.
`COc1cc(/C=N/NC(=O)c2ccc(CSc3nc4ccccc4[nH]3)cc2)cc(OC)c1OC` gave POLI inh inconclusive, FEN1 inh -31%, POLB inh 10µM*, Pol kappa inh inconclusive, WRN helicase inh -20%[57.1 µM] and POLH inh inconclusive.
Screening CCOc1ccccc1CN1CCc2nc(N3CCN(c4ccccc4F)CC3)ncc2C1 returned POLI inh 53%, FEN1 inh -11%, POLB inh -3%, Pol kappa inh 1%[60.1 µM] and POLH inh -5%.
For CCN(c1ccc(OC)cc1)S(=O)(=O)c1ccc2c(c1)CCN2C(=O)CCC(=O)O the results were POLI inh -22%[58.9 µM], FEN1 inh -3%, POLB inh 3%, Pol kappa inh -40%, WRN helicase inh -8% and POLH inh -2%.
